Results taken from PubChem BioAssay (NCATS).
Inconclusive results are not listed. Entries that show only a call come without a potency. Values without a mark were called inactive. Calls of active or inactive are those of the source. Calls come from the whole dose curve; as a rule, active = well fitted cell-killing curve with a large enough effect; inconclusive = small, poorly fitted or top-dose-only effect; inactive = flat fitted curve, though single readings scatter.

experiment: qHTS of pediatric cancer cell lines to identify multiple opportunities for drug repurposing: Primary screen for BT-12 cells (AID 1347101); details: BT-12 viability, CellTiter-Glo luminescence, 48 h; series mostly up to 57.3 µM; note: nearly all actives have a fitted effect of over 25% in size
Description: Drug repurposing or repositioning has been offered as a strategy for drug development in oncology programs. This approach has special potential for childhood cancers and other rare or orphan diseases, where the expected return on new drug development has been a disincentive to pharmaceuticals.
In this project we exploit the poly-pharmacology of drugs to discover new indications via phenotypic screening of a panel of 19 well-characterized cell lines derived from solid tumors seen in children and adolescents. The goal is to identify approved drugs with previously unrecognized anticancer properties that has the potential to reveal new mechanisms and biological processes involved in carcinogenesis or drug resistance. We employed a titration-based paradigm (quantitative high-throughput screening or qHTS), where all compounds were tested at multiple concentrations for their effect on cell viability. Concentration-response curves (CRCs) were derived directly from the primary screen, and both potency and efficacy values were used to identify compounds with robust bioactivity profiles. We screened the NIH Chemical Genomics Center (NCGC) Pharmaceutical Collection (NPC) and Mechanism Interrogation Plate (MIPE) small molecule collections of approved and investigational compounds against these cell lines; and measured metabolically active cells after 48 hours of compound treatment as a proxy for cell viability.
Assay Submitter: Nathalia J. Martinez, National Center for Advancing Translational Sciences, National Institutes of Health, Rockville, MD, USA; email: natalia.martinez@nih.gov
[1] Shen, M et al. Quantitative high-throughput phenotypic screening of pediatric cancer cell lines identifies multiple opportunities for drug repurposing. Oncotarget 2017 Dec 19;9(4):4758-4772. PMID 29435139.
The cells were obtained from University of North Carolina (UNC), Pediatric Preclinical Testing Program (PPT), and Coriell Institute (CI).
qHTS cell viability assay:
Cells were assayed in growth media at a density of 500-1,000 cells/well. Five microliters of cells were dispensed into 1,536-well, white, solid-bottom, TC-treated plates (Greiner Bio One) using a multidrop dispenser and incubated at 37 degrees C, 5% CO2, under a humidified atmosphere for 5 hours. Twenty-three nanoliters of compounds and controls (neutral control DMSO or positive control bortezomib at final concentration of 2.3 µM) were subsequently transferred by Kalypsys pintool. For primary screens, the MIPE collection was tested at 11-point dilutions (final concentrations range from 0.78 nM to 46 µM) and the NPC collection at 8-point dilutions (final concentrations range from 0.59 nM to 46 µM). Compounds tested in follow-up screens were assayed at 11-point dilutions. Cells were incubated for 48 hours, followed by addition of 3 µL of CellTiter-Glo (Promega). After a 15 min incubation at room temperature, samples were analyzed for luminescence intensity using a ViewLux High-throughput CCD imager equipped with clear filters.
Potency is the fitted concentration of half-maximal effect.

SMILES | Potency | activity change, negative = cytotoxic
COC1=C(OC)C(=O)C(CC=C(C)CCC=C(C)CCC=C(C)CCC=C(C)CCC=C(C)CCC=C(C)CCC=C(C)CCC=C(C)CCC=C(C)CCC=C(C)C)=C(C)C1=O | inactive | 
O=C(O)CCCCCC(=O)NN=C1CCCC1 | inactive | 
OC[C@@H](O)[C@@H](O)[C@H](O)[C@@H](O)CO | inactive | 
Cn1cc(-c2ccc3ncc(Cc4ccc5ncccc5c4)n3n2)cn1 | inactive | 
C[C@@H](Oc1ccc2[nH]nc(C=Cc3cnn(CCO)c3)c2c1)c1c(Cl)cncc1Cl | 17.2 µM (active) | 
CC(=O)NCC(=O)N1[C@H]2CC[C@H]1c1cc(Nc3ncc(C(F)(F)F)c(NC4CCC4)n3)ccc12 | 24.3 µM (active) | 
CCCCCCCCCCCCc1ccc(S(=O)(=O)Nc2nncs2)cc1 | inactive | 
Cc1cc(-c2nnc3n2CCCCC3)c(C)n1-c1ccccc1 | inactive | 
CC(Cc1ccc(O)c(O)c1)(NN)C(=O)O (stereo not given) | inactive | 
COc1cc(OC)cc(-c2ccc3ncc4ccc(=O)n(-c5ccc(N6CCNCC6)c(C(F)(F)F)c5)c4c3c2)c1 | 19.3 µM (active) | 
C=CC(=O)N1CCc2ccc(-n3c(=O)ccc4cnc5ccc(-c6cnn(C)c6)cc5c43)cc21 | 6.11 µM (active) | 
COC(=O)C=CC(=O)OC | inactive | 
CC(C)(C)c1nc2c3cc[nH]c(=O)c3c3cc(F)ccc3c2[nH]1 | inactive | 
COc1cc(C[C@@H](CO)[C@H](CO)Cc2ccc(O)c(OC)c2)ccc1O | 10.9 µM (active) | 
CCN1CCN(C(=O)N[C@H](C(=O)N[C@@H]2C(=O)N3C(C(=O)O)=C(CSc4nnnn4C)CS[C@@H]23)c2ccc(O)cc2)C(=O)C1=O |  | 17.1% [at 11.5 µM]
Nc1nc(=O)n([C@H]2CSC(CO)O2)cc1F (stereo not given in full) | inactive | 
CN1C(C(=O)Nc2ccccn2)=C(O)c2sc(Cl)cc2S1(=O)=O | inactive | 
COc1ccnc2[nH]cc(C(=O)C(=O)N3CCN(C(=O)c4ccccc4)C[C@@H]3C)c12 | inactive | 
Cc1cn([C@@H]2O[C@H](CO)[C@@H](O)[C@H]2F)c(=O)[nH]c1=O | inactive | 
NC(=O)c1ncn([C@@H]2O[C@H](CO)[C@@H](O)[C@@H]2O)c1O | inactive | 

SMILES | Potency | activity change, negative = cytotoxic
O=C(O)[C@H](CC(=O)N1C[C@@H]2CCCC[C@H]2C1)Cc1ccccc1 | inactive | 
CC(=O)O[C@]1(C(C)=O)CC[C@H]2[C@@H]3C=C(C)C4=CC(=O)CC[C@]4(C)[C@@H]3CC[C@@]21C | 15.3 µM (active) | 
C#C[C@]1(O)CC[C@@H]2[C@@H]3CCC4=CC(=O)CC[C@@H]4[C@H]3CC[C@@]21CC | inactive | 
CC(=CC(=O)Nc1ccccc1C(=O)O)c1ccc2ccccc2c1 | inactive | 
FC(F)c1nc2ccccc2n1-c1nc(N2CCOCC2)nc(N2CCOCC2)n1 | 1.22 µM (active) | 
O=c1[nH]c(=O)n([C@H]2C[C@@H](O)[C@@H](CO)O2)cc1C=CBr | inactive | 
CC(C)Oc1ccc(C(=O)N[C@H](CNC(=O)CN(C)C)Cc2ccc(-c3cn4cccc([C@H](C)O)c4n3)cc2)cc1Cl | 1.93 µM (active) | 
CCOc1cc2c(c(F)c1OCC)C(=N)N(CC(=O)c1cc(N3CCOCC3)c(OC)c(C(C)(C)C)c1)C2 | 27.3 µM (active) | 
OCC(O)C(O)C(O)CO (stereo not given) | inactive | 
CCOC(=O)C1=C(C)NC(=S)NC1c1cccc(O)c1 (stereo not given) | 0.137 µM (active) | 
CC(C=CC=C(C)C=CC1=C(C)CCCC1(C)C)=CC=CC=C(C)C=CC=C(C)C=CC1=C(C)CCCC1(C)C | inactive | 
CCN(CC)CCNC(=O)c1c(C)[nH]c(C=C2C(=O)Nc3ccc(F)cc32)c1C | 44.4 µM (active) | 
CC(Oc1ccc(O)cc1)(P(=O)(O)O)P(=O)(O)O | inactive | 
COc1ccc(S(=O)(=O)Nc2cc(-c3c(O)ccc4ccccc34)c(O)c3ccccc23)cc1 | 30.6 µM (active) | 
CN(C)CCN1C(=O)c2cccc3cc(N)cc(c23)C1=O | 21.7 µM (active) | 
COC[C@H](NC(=O)c1cnc(C)s1)C(=O)N[C@@H](COC)C(=O)N[C@@H](Cc1ccccc1)C(=O)[C@@]1(C)CO1 | 0.432 µM (active) | 
CC(=O)O[C@H]1C[C@@H]2CC[C@H]3[C@H]4C[C@H]([N+]5(C)CCCCC5)[C@@H](OC(C)=O)[C@@]4(C)CC[C@@H]3[C@@]2(C)C[C@H]1N1CCCCC1 | inactive | 
CN[C@H]1[C@@H](O)[C@@H]2O[C@@H]3O[C@H](C)CC(=O)[C@]3(O)O[C@@H]2[C@@H](NC)[C@H]1O | 1.09 µM (active) | 
N#Cc1cc(NC(=O)Nc2nnc(-c3ccncc3)s2)ccc1-c1cn[nH]c1 | inactive | 
O=C(Nc1ccc(Oc2ccnc3[nH]ccc23)c(F)c1)c1cccn(-c2ccc(F)cc2)c1=O | inactive | 
